# Source: PubChem BioAssay (National Center for Advancing Translational Sciences (NCATS))
# This is one part of a sample in which hits are shown more often than they occur.
# KDM5B inhibitor: Primary screen for KDM5B Histone Demethylases FDH-coupled qHTS; KDM5B demethylase, FDH-coupled NADH fluorescence (FDH is formaldehyde dehydrogenase); Potency, µM (highest dose often 57.7 µM), actives largely listed as inhibitors; actives 2.6% (n = 220,000); AID 1347165, 2019; active = well fitted inhibition curve with a large enough effect; also: 0% is about no effect; nearly all actives have a fitted effect of over 70% in size
#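 Coupled FDH/NAD⁺ fluorescence readout. KDM5BΔAP 200 nM final; compound titration, 10 min RT preincubation; substrate mix 12.5 µM H3K4me3, 25 µM 2-OG, 50 µM Fe(II), 100 µM ascorbate, 0.25 mM NAD⁺, 0.25 U/mL FDH; ΔRFU over 30 min.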
# Numbers without * were called inactive; i = inactive. Potency is read from the fitted curve at half-maximal effect.
SMILES,KDM5B inhibitor
COc1ccc(CNC(=O)C[C@@H]2c3nc(NC(=O)c4cccs4)sc3C[C@@H]3[C@](C)(CO)[C@H](O)CC[C@]32C)cc1,25.1µM*
CCOc1ccc(-c2noc(-c3ncn4c3COC(c3ccc(F)cc3)C4)n2)cc1 (stereo not drawn),i
CC(C)n1cnnc1-c1nn(C)c2c1CN(C(=O)Cc1c[nH]c3ccccc13)CC2,20µM*
CCCOc1ccccc1NC(=O)Cc1nn(C)c(=O)c2ccccc12,i
O=C(Cc1ccc(F)cc1)N1CCC2(CC1)CC(=O)N(c1ccccc1)c1ccccc1O2,i
C=C(C)CNC(=S)N/N=C1\CC2CC=CC12 (stereo not drawn),i
C=CCn1cc2c3c(cccc31)[C@H](CC(C)C)N[C@H](C(=O)NCCN(C)C)C2,31.6µM*
CC(C)c1noc(C2CCCN(Cc3cn(C(C)C)c4ccccc34)CCC(=O)NCC2)n1 (stereo not drawn),i
CC(=O)c1ccc(N2CCN(C(C(=O)O)c3c[nH]c4ccc(OCc5ccccc5)cc34)CC2)cc1 (stereo not drawn),i
CCC(C)Cc1c(C)sc2nc(CNc3ccc4c(c3)OCO4)[nH]c(=O)c12 (stereo not drawn),i
O=S(=O)(NC1CCN(S(=O)(=O)c2cc(C(F)(F)F)ccc2Cl)CC1)c1cccs1,i
CCC(C(=O)NCc1nnc2c(-c3nc(C)no3)cccn12)c1ccccc1 (stereo not drawn),31.6µM*
CCOc1ccc(-c2cc3c(=O)n(CCNC(=O)c4ccc5c(c4)OCO5)ccn3n2)cc1,i
CC(C)(C)c1ccc(CNCCN2CCCC2)cc1,i
CCCS(=O)(=O)N(C)C1CCc2nn(CC3CC3)c(=O)n2CC1 (stereo not drawn),i
COC(=O)CNC(=O)c1nc(-c2ccc(F)cc2)c2cnccn12,39.8µM*
Cc1ccc(-c2cc3c(=O)n(CCNC(=O)Cc4ccccc4Cl)ccn3n2)c(C)c1,i
CC(C)N1CCC(NC(=O)c2cccc3ccccc23)CC1,i
CN1CC(=O)N(c2ccccc2F)Cc2c1ncnc2N1CCc2ccccc2C1,i
Cc1cc(C(=O)N(Cc2ccco2)Cc2cccs2)ccc1-n1cnnn1,i
Cc1ccc(S(=O)(=O)N2CCN(C(=O)COC(=O)c3cccc4ccccc34)CC2)c(C)c1,i
CCOc1ccc(-c2cc3c(=O)n(CCNC(=O)c4cnccn4)ccn3n2)cc1,25.1µM*
COc1ccc(CNC(=O)c2noc(-c3ccc(C)cc3)n2)cc1OC,i
CN(C)C[C@@H]1CN(c2ccncn2)C[C@H]1NC(=O)NC1CCCCC1,i
N#Cc1cccc(CN[C@@H]2CO[C@H](CNC(=O)c3cccs3)[C@H]2O)c1,i
SMILES,KDM5B inhibitor
COc1cccc(CNC(=O)c2cc3c(N4CCCC4)nc(C)cn3n2)c1,i
COc1ccc(OC2CCN(C(C)=O)CC2)c(C(=O)N(C)Cc2ccccc2)c1,i
COc1cc(C(=O)NC2CC2)ccc1C,i
O=C(c1ccncc1)N1CCC(N2CC3CC(C2)[C@H]2CCCC(=O)N2C3)CC1 (stereo partly drawn),17.8µM*
CN(C)Cc1ccc2c(c1)c(OC(C)(C)C(=O)NC1CC1)nn2Cc1ccccc1,35.5µM*
CCC(C(=O)NCc1nnc2c(-c3nc(C(C)C)no3)cccn12)c1ccccc1 (stereo not drawn),12.6µM*
CC(C)c1noc(-c2cccn3c(CNC(=O)C(C)c4ccccc4)nnc23)n1 (stereo not drawn),14.1µM*
COc1cc(OC)c(NC(=O)c2ncoc2-c2ccc(OC)c(OC)c2)cc1Cl,i
Cc1ccc(-c2cc3c(=O)n(CCNC(=O)c4ccc(F)cc4)ccn3n2)c(C)c1,i
COc1ccc(-c2nn(-c3ccccc3)cc2CN2C[C@@H](C)O[C@@H](C)C2)c(F)c1,i
O=[S+]([O-])(Nc1cccnc1)c1ccc2c(c1)OCCN(CC1CCOCC1)C2,i
CC(C)Cn1c(-c2ccc(O)cc2)nc2c1c(=O)[nH]c(=O)n2Cc1ccccc1,i
Cc1nc(-c2ccc(S(=O)(=O)Nc3ccc(F)cc3C)cc2)co1,i
COc1cccc(NC(=O)C2(C)CCc3cnc(NCc4ccccc4)nc32)c1 (stereo not drawn),i
CC(=O)c1ccc(OCc2ccc(-c3ccccc3C#N)cc2)cc1,i
CC(=O)c1cccc(NC(=O)Cn2ccn3nc(-c4ccccc4)cc3c2=O)c1,i
COc1cc(/C=C(\C#N)C(=O)c2ccc(C)cc2)ccc1OCc1c(Cl)cccc1Cl,i
Fc1ccc(C2Cn3nnc(-c4nc(-c5cccc(F)c5)no4)c3CO2)cc1 (stereo not drawn),i
CC(NC(=O)c1ccc[n+]([O-])c1)c1cccc(C(F)(F)F)c1 (stereo not drawn),i
COc1ccc(-c2cc(C(F)(F)F)nc(SCCC(=O)N3CCCC3)n2)cc1,i
CN(C)C[C@@H]1CN(c2ccccn2)C[C@H]1NC(=O)c1ccc(C#N)cc1,i
CN(C)c1ccc(CN2CCC3(CN[S+](=O)([O-])c4ccccc4N3)C2)cc1 (stereo not drawn),i
Cc1csc(NC(=O)Cc2ccc(OCc3c(C)noc3C)cc2)n1,i
CO[C@H]1[C@H](NC(=O)c2c(F)cccc2Cl)c2ccccc2C12CCNCC2,i
Cn1nc(-c2nncn2CC2CC2)c2c1CCN(C(=O)c1n[nH]c3ccccc13)C2,20µM*
SMILES,KDM5B inhibitor
COc1ccc(/C=N/OC(=O)COc2cc(C)cc(C)c2)cc1COc1ccc(F)cc1,i
CCN(CCNC(=O)c1cc2ccccc2oc1=O)c1cccc(C)c1,i
O=C(Cn1cnc(S(=O)(=O)N2CCCC2)c1)Nc1cccc(-c2ccno2)c1,i
Cc1ccccc1C(=O)N[C@H]1[C@H](O)[C@H](O)C[C@@H]1c1ccc(N2CCOCC2)nc1,31.6µM*
COCc1ccc2c(c1)c(OC(C)(C)C(=O)NCC1CC1)nn2Cc1ccccc1,31.6µM*
CC(NC(=O)c1ccc2c(c1)NC(=O)CO2)c1cccs1 (stereo not drawn),i
COC(=O)c1ccc(CNC(=O)c2ccccc2-c2ccccc2)cc1,i
CCOc1cc(C2N=C(N)Nc3nc4cc5c(cc4n32)OCCCO5)cc(Cl)c1O (stereo not drawn),i
Cc1ccc(-c2cc3c(=O)n(CCNC(=O)c4cnccn4)ccn3n2)cc1C,22.4µM*
C=CCNC(=O)c1ccc2cc[nH]c2n1,44.7µM*
COc1ccccc1N1CCN(c2nc(-c3cccnc3)nc3ccccc23)CC1,i
COCc1ccc2c(c1)c(OC(C)(C)C(=O)NC1CCOCC1)nn2Cc1ccccc1,28.2µM*
NC1=NC(c2c[nH]c3ccccc23)n2c(nc3ccccc32)N1 (stereo not drawn),i
COc1ccc(-c2ccc3nnc(CNC(=O)COc4cccc(C)c4)n3n2)cc1,25.1µM*
O=C(CSc1ncnc2ccccc12)Nc1ccccc1C(=O)Nc1ccc(Cl)cc1,i
COc1cc(C(=O)NCCc2ccccc2)ccc1OCC(=O)N1CCOCC1,i
COc1ccc2ccccc2c1CNC(=O)CC1C(=O)NCCN1CC(C)(C)C (stereo not drawn),i
O=C(Nc1ccc(Cl)cc1Cl)c1c[nH]c2cccnc12,i
Cc1cc(C(=O)OCC(=O)NCc2ccc(F)cc2)c2ccccc2n1,i
Cn1nc(C(F)(F)F)c(Br)c1C(=O)Nc1sc2c(c1C(N)=O)CCC2,i
CC1=C[C@@H](CNC(=O)c2ccncc2)[C@H](C(C)C)C[C@H]1CC(=O)N1CCN(C)CC1,i
Cc1noc(C)c1S(=O)(=O)N1CCCC(Cc2noc(-c3cccnc3)n2)C1 (stereo not drawn),i
